Measurements reported in PubChem BioAssay (EPA / NIEHS).
The source made the active and inactive calls. Rule for the calls: active = hit-call score of the fitted dose curve at least 0.9, where 1 is the maximum; inactive = score below 0.9.

Test: ATG_Ets_CIS: Attagene CIS-FACTORIAL HepG2 Assay for human Erythroblast Transformation Specific (ETS) (AID 2282941)
Details: HepG2 ETS cis-reporter transcription, actives raise or lower the signal
Protocol: ATG_CIS is a cell-based, multiplexed-readout assay that uses HepG2, a human liver cell line, with measurements taken at 24 hours after chemical dosing in a 24-well plate.ATG_Ets_CIS is one of 52 assay component(s) measured or calculated from the ATG_CIS assay. It is designed to make measurements of mRNA induction, a form of inducible reporter, as detected with fluorescence intensity signals by Reverse transcription polymerase chain reaction (RT-PCR) and Capillary electrophoresis technology.Data from the assay component ATG_Ets_CIS was analyzed into 1 assay endpoint. This assay endpoint, ATG_Ets_CIS, was analyzed with bidirectional fitting relative to DMSO as the negative control and baseline of activity. Using a type of inducible reporter, measures of mRNA for gain or loss-of-signal activity can be used to understand the reporter gene at the transcription factor-level as they relate to the gene ETS1. Furthermore, this assay endpoint can be referred to as a primary readout, because this assay has produced multiple assay endpoints where this one serves a reporter gene function. To generalize the intended target to other relatable targets, this assay endpoint is annotated to the dna binding intended target family, where the subfamily is winged helix-turn-helix.
Human liver HepG2 cells are transiently transfected with multiple reporter transcription units (MRTUs) in 6-well plates using FuGene 6 reagent (Roche; 3 ml FuGene/1 mg DNA). The MRTU constructs are regulated by a cis-regulating element (promoter). […] A major difference between the CIS and TRANS system is that in CIS activities of endogenous TFs are measured, whereas the TRANS assay evaluates changes in activities of exogenous, chimeric NR-Gal4 proteins. […] At the end of 24 hour incubation, total RNA was isolated using TriZol reagent (Invitrogen). The isolated RNA is then reverse-transcribed using oligo(dT) primer and Mo-MLV reverse transcriptase (Invitrogen) with DNAse I (Ambion) treatment for 30 min. The one-tenth of the produced cDNA was amplified by PCR using Taq DNA polymerase (Invitrogen) and two reporter sequence-specific primers. The PCR products were fluorescently labeled by primer extension with 6-arboxyfluorescein (6-FAM) 5'-labeled reporter sequence-specific primer (2 min at 95 C, 20 s at 68 C and 10 min at 72 C) and these products were digested with 5U of HpaI (New England Biolabs) for 2h at 37 C. The fragments were purified using Qiaquick PCR columns (Qiagen), analyzed on an ABI 3130xL genetic analyzer (Applied Biosystems) with peak positions identified by using a set of X-rhodamine (ROX)-labeled MapMarker1000 molecular weight standards (BioVentures). The raw capillary electrophoresis data was processed using Attagraph software (Attagene).

outcome, inactive:
CCCCC(CC)(CO)CO
CCOc1ccc(NC(=O)CC(C)=O)cc1
IC(I)I
O=c1c(O)c(-c2ccc(O)cc2)oc2cc(O)cc(O)c12
O=C(Nc1ccc2c(c1)Cc1ccccc1-2)C(F)(F)F
C=CC(=O)OCCCC
Cc1cc(=O)oc2cc(N(C)C)ccc12
C1CCOC1
CCN(CCC#N)c1ccc(N=Nc2ccc([N+](=O)[O-])cc2)cc1
CC(C)(CO)[C@@H](O)C(=O)NCCC(=O)O
Clc1ccc(C(c2ccccc2Cl)C(Cl)Cl)cc1 (stereo not given)
CCC1(c2ccccc2)C(=O)NCNC1=O
CC(=O)C1(C)CC2=C(CCCC2(C)C)CC1C (stereo not given)
COc1ccc(CCO)cc1
CCCCCCCCN1CCCC1=O
Nc1c(S(=O)(=O)O)cc(Br)c2c1C(=O)c1ccccc1C2=O
CCCCC(CC)COC(=O)c1ccc(O)cc1 (stereo not given)
C[N+](C)(C)CCCCCC[N+](C)(C)C
C=C(C#N)C(=O)OCC
CC/C=C\CCOC(=O)CC
COCCOC(=O)c1ccccc1C(=O)OCCOC
c1ccc(CN(Cc2ccccc2)Cc2ccccc2)cc1
CS(C)=O
CCCCCCCC(=O)OCC(O)CO (stereo not given)
CCCCCCCCCCCC(=O)OC[C@@H](O)[C@H]1OC[C@H](O)[C@H]1O
CCOC(=O)c1ccc(N)cc1
COC(CC(C)CCCC(C)(C)O)OC (stereo not given)
CCCCCCCCCCCC(=O)OCC(O)CO (stereo not given)
Cc1ncc([N+](=O)[O-])n1CCO
NC(=S)NNC(N)=S
O=C1NC2NC(=O)NC2N1 (stereo not given)
Nc1ccc(N)c2c1C(=O)c1ccccc1C2=O
CN(c1nccc(=O)[nH]1)C1CCN(c2nc3ccccc3n2Cc2ccc(F)cc2)CC1
C[C@@H]1CCN(C(=O)[C@H](CCCN=C(N)N)NS(=O)(=O)c2cccc3c2NC[C@H](C)C3)[C@@H](C(=O)O)C1
CC1(C)O[C@@H]2C[C@H]3[C@@H]4CCC5=CC(=O)C=C[C@]5(C)[C@@]4(F)[C@@H](O)C[C@]3(C)[C@]2(C(=O)CO)O1
Cc1c(OCC(F)(F)F)ccnc1CS(=O)c1nc2ccccc2[nH]1 (stereo not given)
CCCCC(CC)COC(C)=O (stereo not given)
CCCN(CCC)S(=O)(=O)c1ccc(C(=O)O)cc1
C=CCCCCCCCCCC
Nc1c(Cl)cc(Cl)cc1[N+](=O)[O-]
